Assay [1] can be described thus: HepG2 liver cancer cell viability effects, profiling panel, resazurin fluorescence, 24 h, PK04 Diversity Set (AID 1172). The following applies: higher = more signal.
A short description of assay [2]: basal S. cerevisiae growth modulation, no modifier, primary screen, OD600, strain BY4716, 24 h, basal condition (AID 1173). The following applies: OD600, 24 h, higher = more signal, called active from +8 up or from −8 down.
Assay [3] in a line: MM1S myeloma cell viability, profiling panel, resazurin fluorescence, basal, 24 h, PK04 Diversity Set (AID 1174). The settings on record: higher = more signal, called active from +8 up or from −8 down.
The target in assay [4] is Dihydroorotate dehydrogenase (quinone), mitochondrial (Plasmodium falciparum (isolate 3D7)) (UniProt Q08210). Description: PfDHODH enzyme inhibitors, primary screen, biochemical, C-terminal His tag, absorbance 600 nm (AID 1175).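 Also: recombinant parasite enzyme with a five histidine tag at its C terminus.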 The settings on record: DCIP absorbance 600 nm, higher = more signal, called active from +8 up or from −8 down.
Assay [5] is described as follows: P. aeruginosa biofilm formation inhibitors, primary screen, strain PAO1, LB-PBS medium, absorbance 600 nm (AID 1176). The following applies: P. aeruginosa PAO1 growth/biofilm, A600, 12 h; higher = more signal.
A short description of assay [6]: S. cerevisiae RM11-1a growth modifiers, primary screen, strain RM11-1a, OD600, basal, 24 h (AID 1177).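 Also: cultures grown under basal conditions with no added stressor.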 The following applies: OD600, 24 h, higher = more signal, called active from +8 up or from −8 down.
Assay [7] can be described thus: E. coli acrAB mutant growth effects, primary screen, E. coli filamentation inducers, strain DRC39, OD650, 24 h (AID 1178).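 Also: growth measured as culture turbidity by optical density at 650 nm.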 The settings on record: higher = more signal, called active from +8 up or from −8 down.
The nature of assay [8]: E. coli acrAB mutant growth effects, primary screen, E. coli filamentation inducers, strain DRC39, OD650, 48 h (AID 1179).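 Also: screen aims at cell division blockers that make cells filament.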 The settings on record: E. coli DRC39 delta-acrAB growth, higher = more signal, called active from +8 up or from −8 down.
Assay [9] can be described thus: RPMI8226 myeloma cell viability, profiling panel, resazurin fluorescence, basal, 24 h, PK04 Diversity Set (AID 1180).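 Also: RPMI8826 multiple myeloma cell line at 5000 cells per well.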 The following applies: higher = more signal.
The target in assay [10] is E3 ubiquitin-protein ligase XIAP (Homo sapiens) (UniProt P98170). The experiment in a line: XIAP binders, primary screen, biophysical, small-molecule microarray, fluorescence 635 nm (AID 1181).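 Also: score merges 667 nm emission and signal to noise over triplicate slides.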 The settings on record: small-molecule microarray binding, higher = more signal.
Assay [11] has as its system XIP peptide (Xip251-270) binding. The experiment in a line: small-molecule binders of XIP peptide, primary screen, biochemical, small-molecule microarray, fluorescence 635/667 nm, 0.1 µg/mL protein (AID 1182). The following applies: fluorescent protein binding, 635 nm, higher = more signal, called active from +8 up or from −8 down.
The next assay deals with XIP peptide (Xip251-270). Description: small-molecule binders of XIP peptide, primary screen, biochemical, small-molecule microarray, fluorescence 635/667 nm, 0.5 µg/mL protein (AID 1183). The following applies: small-molecule microarray binding, fluorescence 635 nm; higher = more signal.
Assay [12] can be described thus: Plasmodium falciparum growth inhibition, primary screen, strain 3D7, DAPI fluorescence, 100 nL (AID 1184).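 Also: parasites grown inside human red blood cells in medium with human serum.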 The following applies: P. falciparum 3D7 growth, 3 d, higher = more signal.
Assay [13] concerns the target Homeobox protein Hox-A13 (Mus musculus) (UniProt Q62424). The experiment in a line: inhibitors of HoxA13-DNA binding, primary screen, biochemical, fluorescence polarization, labeled oligonucleotide (AID 1185). The settings on record: 15 min, higher = more signal, called active from +8 up or from −8 down.
Assay [14] is described as follows: inhibitors of hydroxyurea-induced Chk1 phosphorylation, primary screen, imaging, HeLa, phospho-Chk1 antibody, percent positive cells (AID 1186). The following applies: hydroxyurea-induced phospho-Chk1 immunofluorescence imaging, higher = more signal.
The nature of assay [15]: inhibitors of hydroxyurea-induced Chk1 phosphorylation, primary screen, imaging, HeLa, phospho-Chk1 nuclear intensity (AID 1187). The settings on record: hydroxyurea-induced phospho-Chk1 immunofluorescence imaging, higher = more signal.

Z-score and composite z-score data for 8 compounds are collected here from PubChem BioAssay.

Structures are written as SMILES. Active and inactive are the calls of the source. Unless noted, no rule for the calls is given here.

Chain of E3 ubiquitin-protein ligase XIAP (Homo sapiens) (P98170 whole entry, looked up): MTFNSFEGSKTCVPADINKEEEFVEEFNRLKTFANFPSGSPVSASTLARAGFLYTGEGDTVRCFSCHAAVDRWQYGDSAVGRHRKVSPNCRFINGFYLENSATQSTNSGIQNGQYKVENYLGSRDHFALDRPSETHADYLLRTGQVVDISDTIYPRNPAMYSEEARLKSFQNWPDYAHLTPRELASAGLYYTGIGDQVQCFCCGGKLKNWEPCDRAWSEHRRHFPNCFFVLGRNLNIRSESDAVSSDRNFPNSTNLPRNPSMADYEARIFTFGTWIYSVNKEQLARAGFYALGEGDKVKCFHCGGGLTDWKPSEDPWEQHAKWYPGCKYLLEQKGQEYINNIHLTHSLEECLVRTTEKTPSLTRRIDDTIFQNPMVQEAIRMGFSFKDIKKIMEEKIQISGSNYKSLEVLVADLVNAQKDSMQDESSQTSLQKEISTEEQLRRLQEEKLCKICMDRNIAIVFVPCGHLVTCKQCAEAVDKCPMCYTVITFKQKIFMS
Chain of Dihydroorotate dehydrogenase (quinone), mitochondrial (Plasmodium falciparum (isolate 3D7)) (Q08210 whole entry, looked up): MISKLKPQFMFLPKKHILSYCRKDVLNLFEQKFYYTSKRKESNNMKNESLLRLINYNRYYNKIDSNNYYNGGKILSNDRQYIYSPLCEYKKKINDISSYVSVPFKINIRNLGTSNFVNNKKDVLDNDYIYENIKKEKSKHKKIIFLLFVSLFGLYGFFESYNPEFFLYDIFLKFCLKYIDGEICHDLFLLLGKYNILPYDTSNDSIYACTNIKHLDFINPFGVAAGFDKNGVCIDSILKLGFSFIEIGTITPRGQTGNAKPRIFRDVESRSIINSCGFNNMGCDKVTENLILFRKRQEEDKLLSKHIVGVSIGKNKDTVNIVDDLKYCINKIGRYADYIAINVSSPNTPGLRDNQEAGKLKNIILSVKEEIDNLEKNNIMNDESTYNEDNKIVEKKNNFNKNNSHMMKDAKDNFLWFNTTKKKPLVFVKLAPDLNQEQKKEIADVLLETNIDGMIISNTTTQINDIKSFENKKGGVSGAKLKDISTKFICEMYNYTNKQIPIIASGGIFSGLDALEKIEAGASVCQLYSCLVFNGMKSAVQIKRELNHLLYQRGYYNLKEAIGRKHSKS
Chain of Homeobox protein Hox-A13 (Mus musculus) (Q62424 whole entry, looked up): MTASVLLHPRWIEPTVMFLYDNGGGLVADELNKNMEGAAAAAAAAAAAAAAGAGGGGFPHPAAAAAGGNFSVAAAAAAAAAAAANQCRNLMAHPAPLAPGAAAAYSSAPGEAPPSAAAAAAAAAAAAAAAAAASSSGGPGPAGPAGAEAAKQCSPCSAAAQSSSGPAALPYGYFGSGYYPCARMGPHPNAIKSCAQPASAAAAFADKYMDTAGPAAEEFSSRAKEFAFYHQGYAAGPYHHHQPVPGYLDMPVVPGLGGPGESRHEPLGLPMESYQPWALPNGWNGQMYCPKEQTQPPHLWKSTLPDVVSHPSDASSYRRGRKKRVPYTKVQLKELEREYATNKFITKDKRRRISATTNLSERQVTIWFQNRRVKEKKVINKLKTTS

Consider `COCCOC(=O)N1C(=O)[C@@]2(c3cc(C#Cc4ccc(OC)cc4)ccc31)[C@H](C(N)=O)[C@H]1C(=O)O[C@H](c3ccccc3)[C@H](c3ccccc3)N1[C@@H]2c1ccc(OCCO)cc1`, for which the z-score was 0.0456 in assay [1]; 1.61 (inactive) in [2]; -1.41 (inactive) in assay [3]; 1.71 (inactive) in assay [5]; 2.42 (inactive) in assay [6]; -0.315 (inactive) in assay [7]. Moreover, the z-score was -0.697 (inactive) in assay [8]; -1.82 in assay [9]; -2.35 in assay [12]; -1.11 (inactive) in assay [13]; 0.0311 (inactive) in assay [14]; 0.239 (inactive) in assay [15]. Also, the composite z-score is -0.0352 (inactive) in assay [4], -0.157 in [10], 0.283 (inactive) in assay [11] and 0.721 in the assay on XIP peptide (Xip251-270).
For the compound `CC(C)C[C@H]1NC(=O)[C@H](C)NC(=O)[C@@]23C(=O)N[C@@H](Cc4ccccc4)C2[C@H](C)[C@@]2(C)O[C@H]2C3/C=C/C/C=C\CNC1=O` (stereo partly drawn), the z-score in [1] is -0.594; in [2] it was -0.49 (inactive); in assay [3], 0.0114 (inactive); in assay [5], 0.413 (inactive); in assay [6], -0.837 (inactive); in assay [7], -0.599 (inactive). Also, the z-score in assay [8] was -0.555 (inactive); in assay [9], 0.154; in assay [12], 0.96; in assay [13], -6.14 (inactive); in assay [14], -0.454 (inactive); in [15], -0.576 (inactive). For the same compound, the composite z-score is -0.401 (inactive) in assay [4], 0.0822 in [10], 1.2 (inactive) in assay [11] and 0.685 in the assay with XIP peptide (Xip251-270).
Regarding `COc1ccc(C(=O)Nc2ccc(CN3C(=O)[C@]4(O[C@H](CCn5cc([C@H](O)c6ccccc6)nn5)[C@@H]([Si](C)(C)c5ccc(OC)cc5)[C@@H]4C)c4ccccc43)cc2)cc1`, the z-score in assay [1] was -1.34; in assay [2] it was -0.884 (inactive); in assay [3], -3.17 (inactive); in assay [5] it was 1.55 (inactive); in assay [6] it was 1.63 (inactive); in [7] it was 0.938 (inactive). Further, the z-score in assay [8] was 0.63 (inactive); in [9], -3.24; in assay [12] it was -2.7; in assay [13], 0.564 (inactive); in assay [14] it was 0.107 (inactive); in assay [15] it was 0.168 (inactive). Moreover, the composite z-score is -0.0934 (inactive) in [4], 0.0623 in assay [10], -0.211 (inactive) in [11] and -0.0268 in the assay with XIP peptide (Xip251-270).
Turning to `COc1ccc([Si](C)(C)[C@H]2[C@H](CCn3cc(CCO)nn3)O[C@@]3(C(=O)N(Cc4cccc(N5C(=O)c6cccc7cccc5c67)c4)c4ccccc43)[C@@H]2C)cc1`, the z-score was -2.74 in assay [1]; 0.425 (inactive) in [2]; -6.02 (inactive) in assay [3]; 1.76 (inactive) in assay [5]; 2.16 (inactive) in assay [6]; 2.38 (inactive) in [7]. Moreover, the z-score is 1.74 (inactive) in assay [8]; -5.82 in [9]; -2.55 in assay [12]; -2.56 (inactive) in assay [13]; -0.854 (inactive) in assay [14]; 0.0226 (inactive) in assay [15]. In addition, the composite z-score was -0.455 (inactive) in [4], 0.235 in [10], 0.979 (inactive) in assay [11] and 0.697 with XIP peptide (Xip251-270).
On to `C#CCOC(=O)N[C@H](C=CCCCC)c1ccccc1`, for which the z-score in assay [1] is 0.063; in [2], 0.578 (inactive); in [3], -0.883 (inactive); in [5] it was 0.936 (inactive); in [6] it was -0.0736 (inactive); in assay [7], -0.467 (inactive). The z-score was -0.424 (inactive) in assay [8]; -0.137 in assay [9]; -0.817 in assay [12]; -3.62 (inactive) in assay [13]; 0.163 (inactive) in assay [14]; 0.195 (inactive) in assay [15]. For the same compound, the composite z-score in assay [4] is -0.837 (inactive); in assay [10], -0.0133; in assay [11], 0.0811 (inactive); in the assay on XIP peptide (Xip251-270), -0.632.
On to `NC(=O)NCC#Cc1ccc2c(c1)[C@]1(C(=O)N2)[C@H](c2ccc(O)cc2)N2[C@H](c3ccccc3)[C@H](c3ccccc3)OC(=O)[C@H]2[C@@H]1C(=O)NC[C@H](O)c1ccccc1`, for which the z-score is 0.22 in assay [1]; -0.683 (inactive) in assay [2]; 0.953 (inactive) in assay [3]; -0.136 (inactive) in assay [5]; -0.0444 (inactive) in assay [6]; 0.203 (inactive) in assay [7]. In addition, the z-score is 0.841 (inactive) in [8]; 0.82 in [9]; -0.547 in assay [12]; -0.93 (inactive) in assay [13]; -0.186 (inactive) in assay [14]; -0.151 (inactive) in assay [15]. Further, the composite z-score in [4] was -0.494 (inactive); in [10], 0.045; in assay [11] it was -0.0884 (inactive); in the assay with XIP peptide (Xip251-270) it was -0.294.
Consider `CC(C)(C)OC(=O)CC[C@]1(C(=O)N2CCCCC2)N=C(c2ccc(OCCCO)cc2)O[C@H]1c1ccccc1CN=[N+]=[N-]`, for which the z-score in assay [1] is -0.725; in assay [2], -0.451 (inactive); in [3], 0.0183 (inactive); in assay [5], 0.618 (inactive); in assay [6] it was -0.391 (inactive); in assay [7], 2.41 (inactive). In addition, the z-score in assay [8] is 2.39 (inactive); in assay [9] it was -0.357; in assay [12], -2.26; in [13], -2.91 (inactive); in [14], -0.692 (inactive); in assay [15], -0.917 (inactive). Moreover, the composite z-score in assay [4] is -0.625 (inactive); in [10], 0.0346; in assay [11], 1.25 (inactive); in the assay on XIP peptide (Xip251-270) it was 0.855.
On to `OCc1ccc(-c2cc[n+](Cc3cccc(OC(F)(F)F)c3)cc2)cc1`, for which the z-score in assay [1] was -0.0785; in assay [2], -0.615 (inactive); in [3], -0.297 (inactive); in assay [5], 0.282 (inactive); in [6] it was -0.327 (inactive); in [7] it was 0.188 (inactive). Further, the z-score in assay [8] is 0.147 (inactive); in assay [9], -0.784; in assay [12], -1.63; in assay [13], -6.13 (inactive); in [14], 0.258 (inactive); in assay [15], 0.666 (inactive). Further, the composite z-score in assay [4] is -5.09 (inactive); in assay [10] it was 0.222; in [11] it was 1.18 (inactive); with XIP peptide (Xip251-270), 0.596.
